Screening results: PubChem BioAssay, several laboratories
SKN-1 inh: suppressors of acrylamide-induced Pgst-4::GFP reporter in worms, primary screen, SKN-1 inhibitor project, whole organism, uHTS, GFP/RFP fluorescence ratio, strain VP596; C. elegans VP596 Pgst-4::GFP/RFP ratio, 24 h; inhibition, % at 21.8 µM; actives 0.49% (n = 360,000); AID 624304, 2012;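 active means interference check ratio from 0.5 to 1.5 plus GFP to RFP signal ratio inhibition reaching or exceeding a fixed threshold, cut at about 30% in these data, passing the limit was not always enough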
MPTP inh: mitochondrial permeability transition pore inhibitors, primary screen, biochemical, isolated mouse mitochondria, absorbance; Ca2+ swelling absorbance, 30 min; inhibition, % at 10 µM; actives 1.4% (n = 360,000); AID 602449, 2012;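 active means inhibition of 50% or more, scaled per plate between neutral and stimulator controls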;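 further: 0% = DMSO wells given calcium and 100% = 1 mM EGTA wells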
ATG4B inh: ATG4B protease inhibitors, primary screen, biochemical, fluorescence, uHTS | Cysteine protease ATG4B (Homo sapiens), Q9Y4P1 | ATG4B cleavage of LC3-PLA2, NBD-HPC fluorescence, 1 h | inhibition, % at 8.33 µM | actives 0.51% (n = 340,000); in the data active means inhibition above about 40%
Target sequence (Q9Y4P1 whole entry, looked up): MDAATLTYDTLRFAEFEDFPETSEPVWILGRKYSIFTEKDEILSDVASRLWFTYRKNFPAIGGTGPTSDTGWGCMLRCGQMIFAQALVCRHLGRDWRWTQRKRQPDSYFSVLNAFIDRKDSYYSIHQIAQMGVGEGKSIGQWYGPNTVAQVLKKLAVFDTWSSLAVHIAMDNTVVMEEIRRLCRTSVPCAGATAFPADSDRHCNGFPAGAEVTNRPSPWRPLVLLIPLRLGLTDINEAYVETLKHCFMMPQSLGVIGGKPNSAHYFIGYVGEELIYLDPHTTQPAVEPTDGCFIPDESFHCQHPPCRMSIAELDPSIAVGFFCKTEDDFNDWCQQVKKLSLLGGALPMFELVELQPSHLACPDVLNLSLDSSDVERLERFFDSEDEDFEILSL
CFTR F508del cor: F508del CFTR correction, initial screen, CFBE line, single point; CFBE cells, YFP halide quenching; stimulated with forskolin plus potentiator P3; % fluorescence drop versus neutral controls; actives 0.36% (n = 350,000); activity (quench increase), % at 7.58 µM; AID 720511, 2013;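 active means mean added fluorescence quench of at least 8% versus neutral control, with both replicates also reaching 8%; inconclusive means only one of the mean or replicate conditions met; inactive means mean below 8% and not both replicates reaching 8%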;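 further: cells transiently co-express mutant CFTR-F508del with the halide-sensitive YFP; corrector assay measuring rescue of mutant channel to the surface after 24 h compound exposure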
CendR NRP1 mod: modulators of CendR peptide binding to NRP-1, primary screen, biochemical, fluorescence polarization, uHTS | FAM-RPARPAR peptide binding to NRP-1 | inhibition, % at 25 µM | actives 0.85% (n = 360,000);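 active means inhibition or corrected inhibition above about 18%, plus a signal ratio from 0.5 to 1.5, limit read from the data, passing the limit was not always enough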
MPTP counter: fluorescence retest of MPTP screen hits in isolated mitochondria, single concentration; AID 624504, 2012; inhibition, % at 10 µM; shares compounds with MPTP inh; membrane potential, Rhodamine 123 fluorescence; actives 78% (n = 5,000); in the data active means inhibition above about 22%;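 further: 0% = DMSO vehicle and 100% = positive control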
MPTP swell DR: mitochondrial permeability transition pore inhibitors, dose response, biochemical, absorbance, uHTS hits; shares compounds with MPTP inh; isolated mitochondria swelling; IC50, µM; actives 58% (n = 780); AID 651561, 2012; in the data active means IC50 below about 20 µM
MPTP cs DR: fluorescent counter-screen in isolated mitochondria, dose response, counter-screen for MPTP inhibitor project, biochemical, fluorescence, uHTS hits | AID 651564, 2012 | isolated mitochondria counterscreen, fluorescence read-out | actives 49% (n = 780) | shares compounds with MPTP inh | IC50, µM; in the data active means IC50 below about 80 µM
Starred values were filed as active, the others as inactive; ? = inconclusive; . = no result given. This is a sample that favours compounds with a hit; in the whole collection about 2.7% have one here.

SMILES	SKN-1 inh	MPTP inh	ATG4B inh	CFTR F508del cor	CendR NRP1 mod	MPTP counter	others
COC(=O)[C@H]1[C@H](CO)[C@H]2Cn3c(ccc(-c4ccc(F)cc4)c3=O)[C@@H]1N2C(C)=O	.	.	.	0.0	.	.
COc1ccccc1CN1[C@H](CO)[C@@H](c2ccccc2)C12CN(C(=O)Cc1ccccc1)C2	.	.	.	1.4	.	.
C/C=C/c1ccc(C2[C@@H]3CN(C(=O)C4CCOCC4)C[C@H]2N3)cc1 (stereo not given in full)	.	.	.	-2.1	.	.
COc1ccc(-c2ccc([C@H]3[C@H](CO)N4CCCCN(C(=O)Cc5ccccc5)C[C@@H]34)cc2)cc1	.	.	.	-5.4	.	.
N#Cc1ccc(-c2ccc([C@@H]3[C@H](CO)N4CCCCN(C(=O)Cc5ccccc5)C[C@@H]34)cc2)cc1	.	.	.	4.0	.	.
O=C(NCc1cccnc1)Nc1ccccc1Cl	15.9	-1.2	3.2	2.3	3.2	.
COCC(=O)N1[C@@H]2Cn3c(ccc(C4=CCCC4)c3=O)[C@H]1[C@@H](C(=O)OC)[C@@H]2CO	.	.	.	0.1	.	.
N#CC(C#N)=C(C#N)c1ccc(Nc2ccccc2)cc1	5.4	118.5*	5.2	-0.3	-11.9	61.0*
C/C(CC(c1ccccc1)c1c(O)c2ccccc2oc1=O)=N\Nc1ccc([N+](=O)[O-])cc1[N+](=O)[O-] (stereo not given)	-6.3	89.6*	-6.4	0.4	-3.5	77.3*
Cc1cc(O)c2c3c(c(=O)oc2c1)CCC(C)C3 (stereo not given)	-7.7	57.1*	-1.9	-2.1	-13.3	88.6*
CCCCCCCC(=O)NC(Oc1ccccc1[N+](=O)[O-])C(Cl)(Cl)Cl (stereo not given)	1.4	70.3*	4.9	-1.4	-4.4	58.9*
O=C(Nc1ccc(Cl)cc1)O/N=C(\c1ccccc1)c1ccccn1	8.6	87.1*	-3.7	.	3.6	101.0*
CCCCCCCSc1cc(OC)c(CCN(C)C)cc1OC	3.0	103.2*	12.7	.	2.3	-13.1
COc1cc(CCN)ccc1O	20.7	-0.6	3.0	0.4	-4.9	.
CON(C)C(=O)Nc1ccc(Cl)cc1	1.6	12.1	9.3	.	2.1	.
CN(C)c1ccc(/C=C/C=C2/C(=O)NC(=O)N(c3ccccc3)C2=O)cc1	61.0	50.8*	-0.3	?	-123.3	-27.6
Cc1cc(OCC(=O)O)c2c3c(c(=O)oc2c1)CCCC3	-2.4	-2.6	3.2	.	0.8	.
c1ccc2c(CN3CCCCC3)c[nH]c2c1	-13.5	3.2	3.2	-2.2	-1.7	.
Cc1cc(OC(=O)c2cccs2)c2c3c(c(=O)oc2c1)CCCC3	-6.8	67.8*	0.5	.	-2.4	86.0*
OC1(c2ccc(Cl)cc2)CCN(Cc2c[nH]c3ccccc23)CC1	-8.9	94.5*	-0.2	2.0	-12.8	-16.5	MPTP swell DR=5.34*;MPTP cs DR=>80
CSc1ccc(C(=O)C2CCCN(Cc3cccnc3)C2)cc1 (stereo not given)	0.2	0.4	-11.5	0.3	3.9	.
Cc1ccc(OC(=O)N(C)C[C@H]2OCc3ccccc3-c3c(n(C)c4ccccc34)C(=O)N([C@H](C)CO)C[C@H]2C)cc1	.	.	.	0.2	.	.
C[C@H]1CN([C@@H](C)CO)C(=O)c2c(c3ccccc3n2C)-c2ccccc2CO[C@H]1CN(C)C(=O)Oc1ccccc1	.	.	.	-2.4	.	.
COC(=O)[C@H]1[C@H](CO)[C@H]2Cn3c(ccc(-c4ccc(F)cc4)c3=O)[C@@H]1N2Cc1ccccc1	.	.	.	-1.2	.	.
O=C(NCc1cccnc1)Nc1ccc([N+](=O)[O-])cc1	1.3	66.2*	1.5	-0.7	13.6	96.2*
SMILES	SKN-1 inh	MPTP inh	ATG4B inh	CFTR F508del cor	CendR NRP1 mod	MPTP counter	others
CCCCCSc1cc(OC)c(CCN)cc1OC	24.3	96.7*	2.1	.	4.0	-19.9	MPTP swell DR=3.44*;MPTP cs DR=77.3*
O=C(Cc1ccccc1)NC(Oc1ccccc1Cl)C(Cl)(Cl)Cl (stereo not given)	0.1	2.7	10.8	.	4.6	.
C/C=C/c1ccc([C@@H]2[C@@H](CO)N3CCCCN(C(=O)Cc4cccnc4)C[C@@H]23)cc1	.	.	.	0.4	.	.
CCOc1cc(C)cc2oc(=O)c3c(c12)CCCC3	-5.6	-0.7	-3.2	-1.6	12.0	.
OC[C@H]1Nc2ccc(C#Cc3cccnc3)cc2[C@H]2NCC[C@H]21	.	.	.	4.2	.	.
COC(=O)c1ccc(COc2cc(C)cc3oc(=O)c4c(c23)CCCC4)o1	18.2	3.7	-5.5	.	-7.8	.
Cc1cc(OC(=O)c2ccco2)c2c3c(c(=O)oc2c1)CCCC3	-7.8	103.8*	3.5	.	4.9	86.9*
CSc1ccc(C(=O)C2CCCN(Cc3cc4ccccc4[nH]3)C2)cc1 (stereo not given)	1.0	57.6*	21.1	1.3	-3.5	-8.2	MPTP swell DR=5.89*;MPTP cs DR=25*
